Assay outcomes as filed in PubChem BioAssay.
An excerpt weighted towards active compounds, which were near 3% of everything screened.
KKLEB cytotox – cytotoxicity in KKLEB CF airway cells, primary screen, cytotoxicity control for CF NF-kB inhibitor project, cell-based, uHTS, fluorescence assay plates; KKLEB CF airway cells viability, ATPlite luminescence, overnight; active compounds read low; cells stimulated with P. aeruginosa culture filtrate; activity change (cytotoxicity), % at 5 µM; 0.36% of 360,000 active;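 active = corrected activity change at or below -50% at 5 µM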
TRPM1 prom inh – inhibitors of MITF-dependent TRPM1 promoter reporter, primary screen, cell-based, SK-MEL-5, single point, luciferase; SK-MEL-5 TRPM1 promoter luciferase, 24 h; inhibition, % at 12.5 µM; 0.83% of 330,000 active; AID 488899, 2010;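 active = mean inhibition across replicates of 60% or more, whatever share of single replicates reaches that level; inconclusive = some that reach 60%, reason not given; inactive = mean inhibition across replicates below 60%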
HIF-2a inh – HIF-2a reporter inhibitors, primary screen, luminescence, 786-0 RCC cells | 786-0 RCC cells HIF-2a reporter, luciferase luminescence, overnight | inhibition, % at 18.8 µM | 0.72% of 360,000 active;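 active = inhibition of the luminescence signal of 40% or more relative to plate controls, in a single-dose primary screen at 18.75 µM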
Peg3 prom inh – Peg3 promoter-driven luciferase inhibitors, primary screen, cell-based, HeLa, luciferase luminescence | HeLa PEG-Prom luciferase reporter, overnight | inhibition, % at 20 µM | 1.7% of 360,000 active | AID 588405, 2011;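 active = inhibition of at least 50% at 20 µM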
CF NFkB block – inhibitors of PAF-induced NF-kB signaling, primary screen, cell-based, GFP fluorescence, uHTS; inhibition, % at 5 µM; 0.86% of 360,000 active; KKLEB NF-kB-GFP reporter, GFP fluorescence overnight;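 active = at least 50% inhibition at 5 µM, scaled per plate between neutral and stimulator controls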;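 note: PAF is a Pseudomonas aeruginosa culture filtrate used as stimulus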
EBV LMP1 NFkB – EBV LMP1-driven NF-kappaB luciferase reporter inhibitors, primary screen, cell-based, luminescence, single point; LMP1-induced NF-kappaB luciferase reporter cells; inhibition, % at 12.5 µM; 0.69% of 350,000 active; AID 504558, 2011; in the data active = inhibition above about 41%; inconclusive = no clear call, values can overlap the other calls
Each line names hits and unclear results; the compound was inactive in the other large screens.

O=[N+]([O-])c1cccc(CON=Cc2ccccc2O)c1	none (no result: TRPM1 prom inh)
O=C(NC(=S)Nc1nc2c(s1)CCCC2)c1ccccc1	KKLEB cytotox -52.4
Cc1ccc(C(C(=O)NCc2ccccc2)N(Cc2ccco2)C(=O)c2snc(C(N)=O)c2N)o1 (stereo not drawn)	Peg3 prom inh 51.7
COC(=O)C1=CO[C@@H](C)[C@H]2CN3CCc4c([nH]c5ccccc45)[C@@H]3C[C@H]12	EBV LMP1 NFkB 78
NC(Cc1ccc(C(F)(F)F)cc1)c1csc(Nc2cc(Oc3ccccc3)ncn2)n1 (stereo not drawn)	KKLEB cytotox -93.8, Peg3 prom inh 105.6, CF NFkB block 90.6 (no result: TRPM1 prom inh, EBV LMP1 NFkB)
CCn1nc([N+](=O)[O-])c(C(C#N)c2nc3ccccc3n2C)c(Cl)c1=O (stereo not drawn)	none
NC(c1csc(Nc2ccc(C(=O)c3ccccc3)cc2)n1)C1CCCCC1 (stereo not drawn)	Peg3 prom inh 97.3 (no result: TRPM1 prom inh, EBV LMP1 NFkB)
COC(=O)[C@@]1(Sc2ccccc2)CC(=O)N[C@@H]1c1ccccc1	none (no result: KKLEB cytotox, TRPM1 prom inh, Peg3 prom inh, CF NFkB block, EBV LMP1 NFkB)
O=C(CC(SCCO)c1ccc([N+](=O)[O-])cc1)c1ccco1 (stereo not drawn)	Peg3 prom inh 72
Cc1cn(C2CCCCO2)c(=O)[nH]c1=O (stereo not drawn)	none
COc1ccc(NC(=O)CSc2nnc3n2CCCCC3)cc1S(=O)(=O)N(C)C	none (no result: TRPM1 prom inh)
COc1ccc(CN2C(=O)c3ccccc3C2c2nnnn2-c2ccc3c(c2)OCCO3)cc1OC (stereo not drawn)	none (no result: KKLEB cytotox, TRPM1 prom inh, Peg3 prom inh, CF NFkB block, EBV LMP1 NFkB)
COc1ccc(-c2coc3c(C(=O)NCc4ccc(C(F)(F)F)cc4)cccc23)c(C)c1	none (no result: TRPM1 prom inh, EBV LMP1 NFkB)
CCOC(=O)[C@]12CCC=C1N(Cc1ccccc1)C(=O)[C@H](CC(=O)NCc1cccc(C(F)(F)F)c1)C2	none (no result: KKLEB cytotox, TRPM1 prom inh, Peg3 prom inh, CF NFkB block, EBV LMP1 NFkB)
Cc1ccc2nsnc2c1NC(=O)c1ccc(-c2cc(Cl)ccc2Cl)o1	TRPM1 prom inh 71.9, Peg3 prom inh 100.7
CN(C)Cc1cc(C(C)(C)C)cc(N2CCOCC2)c1O	EBV LMP1 NFkB 68
CN(C)S(=O)(=O)c1ccc(SCC(=O)Nc2cccc(S(=O)(=O)N3CCCC3)c2)nc1	none
Cc1ccc2nc(-c3ccc(NC(=S)NC4CC(C)(C)NC(C)(C)C4)cc3)sc2c1	Peg3 prom inh 105
O=C1NC2c3c(Cl)sc(Cl)c3C(=O)C2O1 (stereo not drawn)	Peg3 prom inh 68.1
COc1cccc(OC)c1C(=O)Nc1sc2c(c1C(N)=O)CCN(Cc1ccccc1)C2	none
CO[C@@]12[C@@H]3N[C@@H]3CN1C1=C(C(=O)C(N)=C(C)C1=O)[C@@H]2COC(N)=O	Peg3 prom inh 60, EBV LMP1 NFkB 62
CC(=O)c1cccc(NC(=O)Nc2ccc3c(c2)N(C)C(=O)CS3)c1	CF NFkB block 61
CC(C)NC(=O)c1cc(C2CCCCN2S(=O)(=O)c2cccc3cccnc23)on1 (stereo not drawn)	none (no result: TRPM1 prom inh, EBV LMP1 NFkB)
Cc1ccc2nc(-c3ccc4c(c3)NC(=O)CO4)cn2c1	none
Cc1ccc2nc3sc(C(=O)N4CCOCC4)c(N)c3cc2c1	TRPM1 prom inh 69.4, EBV LMP1 NFkB 63.6
CCC(C)n1c(-c2cccc(S(=O)(=O)N3CCOCC3)c2)n[nH]c1=S (stereo not drawn)	none
O=C(Cn1nc(C(F)(F)F)c2c1CCC2)NC1CCCCC1	EBV LMP1 NFkB 44.0
CCOC(=O)c1cccc2c1-c1ccccc1/C2=N/O	CF NFkB block 86.1
COCCNC(=O)c1ccc(N2CC3CC(C2)c2cccc(=O)n2C3)c(NC(=O)c2ccc(C(C)(C)C)cc2)c1 (stereo not drawn)	none (no result: TRPM1 prom inh)
Cc1ccc(-c2nc(Nc3ccc(O)cc3)c3ccccc3n2)cc1	Peg3 prom inh 59
CCCC(O)(c1ccc(Br)cc1)C(CN1CCOCC1)c1ccc(Cl)cc1 (stereo not drawn)	Peg3 prom inh 57.7
O=C1NCN(c2ccccc2)C12CCN(CCCC(c1ccc(F)cc1)c1ccc(F)cc1)CC2	Peg3 prom inh 82
COc1cccc2c1C(=O)O/C2=C/c1ccc2c(c1)OCO2	KKLEB cytotox -72.8
O=C(c1cc2ccccc2o1)N1CCN(S(=O)(=O)/C=C/c2ccccc2)CC1	none
CCCCCOc1ccc(/C(C)=N/NC2=NCCN2)cc1	none
COc1ccc2ccccc2c1/C=N/Nc1cccc(C(=O)O)c1	none
C/C(=N\OCc1ccc(C#N)cc1)c1ccccc1	none
O=C(Nc1nncs1)c1cc2c(s1)CCC2	none
CCCCn1c(SCC(=O)Nc2ccc(NC(C)=O)cc2)nc2ccccc2c1=O	none
CCOc1ccc(S(=O)(=O)c2ccc(C)cc2)c2c1no[n+]2[O-]	none (no result: TRPM1 prom inh)
COc1ccccc1N(C)S(=O)(=O)c1ccc(C(=O)NCc2ccccc2CN2CCCC2)cc1	none
Cc1c(CCC(=O)O)c(=O)oc2cc(OCc3cccc(F)c3)ccc12	none
Cc1ccc(C(=O)c2cc([N+](=O)[O-])ccc2N2CCOCC2)cc1	Peg3 prom inh 51.9
COc1ccc(C(CCN2CCCCC2)c2c(OC)cc(OC)c3c(-c4ccccc4)cc(=O)oc23)cc1 (stereo not drawn)	Peg3 prom inh 96
COc1ccc(Cl)cc1Cn1c(C)c(C(=O)NCc2ccc(F)cc2)sc1=O	none (no result: TRPM1 prom inh, EBV LMP1 NFkB)
Cc1cc(Br)ccc1NC(=O)c1sc2ncnc(N3CCN(c4ccccn4)CC3)c2c1C	none
OC[C@@H]1CN(Cc2cccc(C(F)(F)F)c2)C[C@H](n2cnc3c(NC4CC4)ncnc32)O1	none (no result: TRPM1 prom inh, EBV LMP1 NFkB)
OC[C@@H]1CN(Cc2ccc(Cl)cc2)C[C@H](n2cnc3c(Nc4ccccc4)ncnc32)O1	none (no result: TRPM1 prom inh, EBV LMP1 NFkB)
CC(=O)c1c(C)[nH]c(C(=O)COc2ccc3ccc(=O)oc3c2)c1C	Peg3 prom inh 68.2
CC(C)CCNC(=O)C1CCN(S(=O)(=O)c2ccc3c(c2)CC(C)N3C(=O)C2CC2)CC1 (stereo not drawn)	EBV LMP1 NFkB 54.3
COc1cc(/C=N/NC(=O)c2ccccc2O)ccc1OCC(=O)Nc1ccccc1	none
O=C(O)Cc1sc(Nc2ccc(Cl)cc2)nc1-c1cccs1	TRPM1 prom inh 81, EBV LMP1 NFkB 51 (no result: KKLEB cytotox, HIF-2a inh, Peg3 prom inh, CF NFkB block)
C=CCNc1nc2cc(-c3ccccc3C)sc2c(=O)n1C	none (no result: TRPM1 prom inh, EBV LMP1 NFkB)
COc1ccc(C(=O)C[C@@H]2OC[C@H](Cc3ccccc3)N2S(=O)(=O)c2ccc(C)cc2)cc1OC	none (no result: KKLEB cytotox, TRPM1 prom inh, Peg3 prom inh, CF NFkB block, EBV LMP1 NFkB)
